# Screen size: about 94,000 compounds; about 680 (0.72%) were called active. For the sample, actives were picked, then their nearest neighbours and some compounds at random. Unmarked numbers belong to inactive results. Cut-off read from the data, not from the text of the source: active = z-score above about 3.2; inactive = the rest.
# Target: M-phase inducer phosphatase 2 (Homo sapiens) + Cyclin-dependent kinase 2 (Homo sapiens) + Cyclin-A2 (Homo sapiens) (UniProt P30305+P24941+P20248)
# Test: primary biochemical HTRF screen for inhibition of M-phase inducer phosphatase 2 binding to cyclin-dependent kinase 2/cyclin A (AID 1259370)
# Conditions: HTRF CDC25B-CDK2/CyclinA binding, anti-His/anti-Flag; hits give high values
row,SMILES,z-score
1,COC(=O)c1sc(=S)n(-c2ccc(Cl)cc2)c1C,-0.46
2,O=C1c2ccc3c4c(ccc(c24)C(=O)N1c1ccccc1)C(=O)N(c1ccccc1)C3=O,-2.52
3,COc1cccc([C@@H]2Nc3ccc(S(=O)(=O)Nc4ccccc4)cc3[C@@H]3C=CC[C@@H]32)c1,-1.16
4,CCCCN(CC)C(=O)c1nn(C)c2c1COc1ccccc1-2,-1.21
5,O=C(O)C1C2CCC(O2)C1C(=O)N1CCN(c2ccccc2)CC1 (stereo not given),-0.45
6,Cc1nc(-n2cnc3ccccc32)c2c3c(sc2n1)CCC3,-2.24
7,Cc1n[nH]c(=O)c2nn(-c3ccccc3)c(C)c12,0.76
8,N#Cc1c(-c2ccccc2)nc(SCCCCOc2ccc(Cl)cc2)[nH]c1=O,4.75 (active)
9,O=C(c1cccnc1)N(c1ccc2oc(=O)sc2c1)S(=O)(=O)c1ccccc1,-1.85
10,CCOC(=O)N1CCN(S(=O)(=O)c2ccc(-n3cnnn3)cc2)CC1,-0.58
11,COc1ccc(-c2n[nH]c3c2C(c2cccc(Br)c2)NC3=O)cc1 (stereo not given),0.39
12,CC(C)CCNC(=O)C1CCC(CNc2c(N3CCC(C)CC3)c(=O)c2=O)CC1 (stereo not given),-0.9
13,O=C(C1CCN(S(=O)(=O)c2cccs2)CC1)N1CCN(c2ccccc2Cl)CC1,-0.01
14,COc1cccc(CC2C(=O)Nc3ccccc32)c1OC (stereo not given),-0.98
15,CCc1cc2c(cc3c(=O)n(CC(=O)NCCCOC)nc(CC)n32)s1,-1.5
16,CCn1c(SCC(=O)Nc2c(C)cc(C)cc2C)nc2c(c1=O)SCC2,-0.71
17,CCOC(=O)C1=C(C)NC2=C(C(=O)c3ccccc32)C1c1ccc(OC(=O)c2ccccc2)cc1 (stereo not given),11.9 (active)
18,CN1CSC2=C(C#N)C(c3ccc(Br)cc3)CC(=O)N2C1 (stereo not given),1.4
19,S=C(Nc1cccnc1)N1CCCN(Cc2ccc(Cl)cc2Cl)CC1,12 (active)
20,O=C1C2N=NN(Cc3cccc(F)c3)C2C(=O)N1c1ccccc1 (stereo not given),0.2
21,CCOc1ccc(OCCSc2nc3ccccc3n2CC(=O)O)cc1,-2.11
22,COc1cccc(OCC(O)Cn2c[n+](C)c3cc(C)c(C)cc32)c1 (stereo not given),0.54
23,C=CCN1C(=O)/C(=C/c2ccc(OC(=O)C34CC5CC(CC(C5)C3)C4)c(OC)c2)SC1=S,-2.28
24,CNC(=O)c1c(NC(=O)c2cc(=O)c3ccccc3o2)sc2c1CCCC2,-0.57
25,Cc1cc(=O)nc2c3ccccc3n(CC(=O)NC3CCC(C)CC3)n12 (stereo not given),-1.08
26,CCOC(=O)N1CCN(CC(O)COc2ccc(OC(F)(F)F)cc2)CC1 (stereo not given),11.1 (active)
27,CC1=C(C(N)=O)C(c2cccc(O)c2)n2nc(SCc3ccccc3F)nc2N1 (stereo not given),-0.38

row,SMILES,z-score
1,CCOC(=O)c1sc(NC(=O)c2cc3ccccc3o2)c(C(=O)OCC)c1C,-1.55
2,Cc1ccc(CNc2n[nH]c(-c3ccco3)n2)cc1,-1.84
3,O=C(COc1ccc(Cl)cc1)Oc1ccc2ccccc2c1,-1.03
4,CCC(C)NC(=O)C1CCN(C(=O)c2sccc2-n2cccc2)CC1 (stereo not given),-1.11
5,NC(=O)c1c(NC(=O)c2ccc(Br)o2)sc2c1CCCC2,-10.5
6,COc1ccccc1N1C(=O)C2C(c3ccccc3C)OC3(C(=O)c4ccccc4C3=O)C2C1=O (stereo not given),0.1
7,Cc1ccc2nc(C3=C(O)CN(c4cc(Cl)ccc4C)C3=N)[nH]c2c1,-2.12
8,C=CCOc1cccc(C2c3c(oc4ccc(Cl)cc4c3=O)C(=O)N2CCCN2CCOCC2)c1 (stereo not given),-1.86
9,COc1ccc(OC)c(C2CC(=O)N3CN(Cc4ccco4)CSC3=C2C#N)c1 (stereo not given),-3.58
10,COC(=O)c1ccc2snnc2c1,-0.98
11,Cc1ccccc1-c1noc(CSc2nnc(-c3ccncc3)n2-c2ccccc2)n1,-0.18
12,Cc1nc2c3ccccc3n3c(CCCC(=O)N4CCC(C(N)=O)CC4)nnc3n2n1,0.97
13,O=C(CSc1ncnc2nc[nH]c12)c1ccc(O)c(O)c1,2.58
14,Cn1c(=O)n(C)c2cc(CNC3CCCCC3)ccc21,-1.66
15,O=C(/C=C/c1ccc(Cl)cc1)Nc1ccc(-c2nc3ccccc3o2)c(O)c1,-2.66
16,CCOC(=O)c1c(NC(=O)Nc2cccc(Cl)c2)sc2c1CCCC2,-0.86
17,C#CCSc1nc2c(c(=O)[nH]1)C(c1ccc(OCCCC)cc1)CC(=O)N2 (stereo not given),-1.04
18,CCOc1ccc(C2CC(=O)N3CN(c4ccc(OC)cc4OC)CSC3=C2C#N)cc1OC (stereo not given),3.34 (active)
19,CC(c1ccccc1)N1CSC2=C(C#N)C(c3ccc(Cl)cc3)CC(=O)N2C1 (stereo not given),1.37
20,CC(C)C(=O)Nc1sc2c(c1C(=O)O)CCCC2,-2.62
21,Cn1c(C(=O)N2CCC(C(=O)N3CCN(c4ccccc4)CC3)CC2)cc2sccc21,-0.7
22,COC(=O)c1ccc(N2CSC3=C(C#N)C(c4ccc(Cl)cc4)CC(=O)N3C2)cc1 (stereo not given),7.06 (active)
23,COCCOC(=O)C1=C(C)Nc2nc3ccccc3n2C1c1cccc(F)c1 (stereo not given),-1.51
24,O=C(c1cccnc1)N(c1cc2sc(=O)oc2c2ccccc12)S(=O)(=O)c1ccccc1,12.3 (active)
25,CSc1nc(N/C=C(\C#N)C(=O)c2cccs2)n2nc(C)cc2n1,-0.94
26,CCSc1ncc(Cl)c(C(=O)Nc2nc(C)c(C(=O)OCC(C)C)s2)n1,-1.22
27,N#CC1=C(N)OC2=C(C(=O)CCC2)C1c1cccc(O)c1 (stereo not given),-0.34

row,SMILES,z-score
1,C=CCN1C=C(OC(=O)COc2ccccc2)c2ccccc2S1(=O)=O,-2.21
2,O=c1c(S(=O)(=O)c2ccc(Cl)cc2)c[nH]c2ccc(F)cc12,0.19
3,Cn1c(=O)c2c(-c3cccc(Br)c3)n(C(CO)(CO)CO)cc2n(C)c1=O,0.09
4,c1cc(CNCc2ccc3c(c2)OCO3)ccn1,-0.83
5,CC(C)S(=O)(=O)c1cscc1N/C=C(/C#N)C(=O)c1cccs1,8.41 (active)
6,COc1ccc(C(=O)Oc2ccc3c(c2)oc(=O)c2ccccc23)cc1,-0.65
7,Cn1c(=O)n(C)c2cc(S(=O)(=O)Nc3ccc(F)cc3)ccc21,-0.14
8,NC(=O)C1CCN(C(=O)C(=O)c2c[nH]c3ccccc23)CC1,-2.56
9,CCCc1cc(-c2n[nH]c(C)c2-c2ccc3c(c2)OCCO3)c(O)cc1O,1.36
10,Cc1nc2cc(NCc3ccccn3)ccc2n1C,14.6 (active)
11,O=C(Nc1ccc(F)cc1)N1CCC(n2c(=O)[nH]c3ccccc32)CC1,-3.87
12,Cc1nc2ncnn2c(Sc2ccc(N)cc2)c1C,3.58
13,CC(C)S(=O)(=O)c1cscc1N/C=C(/C#N)C(=O)C1CC1,0.29
14,CCOC(=O)N1CCC(c2cc(=O)n(-c3ccccc3)[nH]2)CC1,7.05 (active)
15,Clc1ccc(C=NCc2cccnc2)c(Cl)c1,0.36
16,O=C(/C=C/c1ccc(-c2ccccc2[N+](=O)[O-])o1)Nc1cc(Cl)c(Cl)cc1Cl,3.71 (active)
17,CCOc1ccc(N2CSC3=C(C#N)C(c4ccc(SC)cc4)CC(=O)N3C2)cc1 (stereo not given),6.74 (active)
18,CCOC(=O)C(Sc1nc(N2CCOCC2)c2c(c1C#N)CC(C)(C)OC2)c1ccccc1 (stereo not given),-1.85
19,COc1ccc(S(=O)(=O)N(C(=O)c2ccncc2)c2ccc3oc(=O)sc3c2)cc1OC,-3.46
20,Cc1ccccc1NC(=O)NCc1ccco1,-0.44
21,CCC(C)NC(=O)C1=CC(c2cccs2)=NS(=O)(=O)N1C (stereo not given),-1.72
22,Cc1cccc2c1Oc1nc(-c3ccccc3O)[nH]c(=O)c1C2,-0.22
23,CC(=O)Oc1cc2c(C(=O)N3CCN(c4ccccc4)CC3)c(C)oc2c2ccccc12,10.8 (active)
24,O=C(CSCc1cnn(-c2ccccc2)c1-n1cccc1)Nc1ccc2c(c1)OCCO2,-1.15
25,O=C(O)CSc1nc2ccccc2c(=O)n1Cc1ccco1,-1.25
26,COc1ccc(-c2csc(-c3cc4c([nH]c3=O)CC(c3ccc(OC)c(OC)c3)CC4=O)n2)cc1 (stereo not given),-1.19
